Measurements as given in ChEMBL document CHEMBL3988442, “University of Dundee, Small-Polar-MMV Screening Library” (2021).
About 950 (1.4%) of roughly 69,000 compounds showed an effect of 50% or more. The entries come from a sample that favours strong results as a whole.

These compounds were tested on Mycobacterium tuberculosis (assay: Cornell M. t heat shock assay; also: in the data most compounds retested in dose-response had high values).
Type: functional, organism-based
Set-up: dose or concentration left out as unconfirmed

Row | SMILES | Percent Effect [%]
1 | Cc1nnc2n1CCN(Cc1ncc(-c3ccccc3)o1)C2 | -5.111
2 | CCCC(=O)Nc1ccc2c(c1)C1(CCOCC1)CN2CCOC.O=C(O)C(F)(F)F | 15.62
3 | Cc1cc(C)nc(N2CCCC(C(=O)Nc3n[nH]c(C(C)C)n3)C2)n1 (stereo unspecified) | 13.11
4 | Cc1csc(N(C)C(=O)C(c2c(F)cccc2Cl)N(C)C)n1 (stereo unspecified) | 16.08
5 | CC(Cn1cccn1)NCc1nc(-c2ccccc2Cl)no1 (stereo unspecified) | 1.662
6 | NC(=O)NC(=O)CCN1CCN(c2nccs2)CC1 | 101.5
7 | Cn1cc(C(NCc2ccc(F)cc2)c2cccc(F)c2)cn1 (stereo unspecified) | -7.107
8 | CC(=O)N1CCc2c(nc(N(C)C)nc2NCCc2cccs2)C1 | 53.71
9 | COc1ccc2[nH]cc(C(=O)N3CC[C@H](CO)[C@@H](O)C3)c(=O)c2c1 | -0.5763
10 | CCn1nc(C)c(NC(=O)c2cc(NC(=O)C3CC3)n(C)n2)c1C | -24.03
11 | CC(C)C(=O)N1CCN(C(=O)c2cc(C(C)C)on2)[C@H]2CS(=O)(=O)C[C@H]21 | -10.22
12 | CCO[C@@H]1CC[C@H]2[C@H]1OCCN2CC1CCC1.O=C(O)C(F)(F)F | -27.51
13 | Cc1noc(NCc2cc(F)ccc2F)n1 | -3.185
14 | Br.O=C(CN(C1=NCCCC1)c1ccccc1)c1ccccc1 | -38.94
15 | Cc1cccc(CN2C[C@@H]3CN(C(=O)c4cnoc4C)C[C@@H]3C2=O)n1.O=C(O)C(F)(F)F | -1.837
16 | COCc1ncn(Cc2nc(-c3ccc(OC)cc3F)oc2C)n1 | -9.071
17 | COc1cccc(CN2CC(O)CN(C(=O)C3CC3)CC2=O)c1OC (stereo unspecified) | 31.08
18 | CCCNC(=O)Cn1c(-n2nc(C)cc2C)nc(CCC)cc1=O | 96.63
19 | Cc1c(NCc2ccc(C#N)cc2)cccc1S(=O)(=O)NC1CC1 | 50.41
20 | O=C(NCC1CC1)c1nnc2ccc(Cl)cc2n1 | 102.8
21 | CC(=O)NC1CCN(c2cc(C3CCNCC3)nc(C)n2)C1 (stereo unspecified) | -7.027
22 | CCc1n[nH]c(C(=O)NCCn2ccnc2C)c1C | -101
23 | O=C(O)c1cc(/C=C/c2ccc3ccccc3c2)ncn1 | 55.05

Row | SMILES | Percent Effect [%]
24 | CN(C)C(=O)CN1CCC2(CCN(CC3CC3)CC2)C1=O.O=C(O)C(F)(F)F | -28.35
25 | CNC(=O)CN1CCCC12CCN(C(=O)c1ccoc1)CC2.O=C(O)C(F)(F)F | 6.336
26 | Cc1nc(-c2ccc(F)c(F)c2)cc(C2CCNCC2)n1.Cl | -7.049
27 | CCOCCCn1c(NC(=O)c2cc(C)no2)nc2ccccc21 | 4.963
28 | COc1ccc2nnc(C(=O)NCC3CCCC3)nc2c1 | 44.72
29 | CC1CN(CC(=O)N2CCCC2)CCN1c1ccc2nncn2n1 (stereo unspecified) | 15.46
30 | CCn1c(CN(C)C)nnc1C1CCN(c2ccnc(C)c2)CC1 | 105.5
31 | CCOc1ccccc1-c1cc(N)[nH]n1.Cl | -11.82
32 | N#CC1CCCN(c2nc(-c3ccccc3)nc3c2CCNCC3)C1 (stereo unspecified) | -9.181
33 | O=C(CN1C(=O)CCNC1=O)N1CCOC(c2ccc(F)cc2)C1 (stereo unspecified) | 12.93
34 | COc1ccccc1CN1CCCCC1c1n[nH]cc1-c1cc(C)no1.Cl (stereo unspecified) | 14.98
35 | c1ccc(OCc2nc(CNCCn3cccn3)cs2)cc1 | 46.73
36 | CC(C)c1cc2c(s1)NC(c1ccccc1)NC2=O (stereo unspecified) | 16.99
37 | CCCn1ncc(-c2ccnc(NC3CCCc4ccccc43)n2)c1C (stereo unspecified) | 27.79
38 | CN(C)C(=O)N1CCC2(CC1)CN(Cc1ccccn1)C(=O)CO2.O=C(O)C(F)(F)F | -0.5573
39 | C[C@@H]1CN(C(=O)c2ccc[nH]2)C[C@]12CCN(CCN1CCCC1)C2=O.O=C(O)C(F)(F)F | 22.28
40 | Cn1cnc2ccc(NC(=O)CCCn3cccn3)cc2c1=O | 5.614
41 | CN(C)CCN1CCCC12CCN(C(=O)c1ccoc1)CC2.O=C(O)C(F)(F)F.O=C(O)C(F)(F)F | -7.317
42 | O=c1[nH]c(-c2ccccc2)nc2c1CCN(S(=O)(=O)N1CCCC1)C2 | 5.135
43 | CC(C)NC(=O)c1sc2ccccc2c1[C@H]1CC[C@H](CN)CC1.Cl | 6.071
44 | CC(C)Cc1cc(C(=O)NC(C)(C)CN2CCCCCC2)on1 | 72.52
45 | CC(C)C(=O)N1CC[C@H]2N(C)CC[C@@]2(C(=O)N2CCCC2)CC1.O=C(O)C(F)(F)F | 7.304
46 | O=c1cc(CN2CC[C@H]3CC[C@@H](C2)N3)c2cccc3c2n1CCC3 | -15.55

Row | SMILES | Percent Effect [%]
47 | CCCn1cc(-c2ccnc(NC3CCCc4ccccc43)n2)c(C)n1 (stereo unspecified) | 98
48 | COc1coc(C(=O)Nc2nc(C)cs2)cc1=O | 66.21
49 | C1CC(CO[C@@H]2CC[C@H]3[C@H]2OCCN3CC2CC2)CCO1.O=C(O)C(F)(F)F | -24.78
50 | CCOC(=O)CNC(=O)c1cccnc1Oc1ccc(Cl)cc1 | -21.74
51 | CN1CC(=O)N(c2ccccc2)CC12CCN(CC1CCOCC1)C2.O=C(O)C(F)(F)F.O=C(O)C(F)(F)F (stereo unspecified) | 3.802
52 | OC1(c2ccccc2F)CCN(Cc2ccccc2N2CCCC2)CC1 | -5.486
53 | Cc1nnc(NCc2ccccc2F)c(C#N)c1C | 88.29
54 | CC(=O)c1ccc(NC(=O)N[C@H](C(=O)O)C(C)C)cc1 | -1.764
55 | CN1CCC(c2nc3ccc(-c4cccc(F)c4)cn3n2)CC1.O=C(O)C(F)(F)F | 3.867
56 | Cl.NCCc1cc(N2CCOCC2)nc(NC2CC2)n1 | -1.001
57 | Cl.O=C(C1CCC1)N1C[C@@H](c2ccsc2)[C@@H]2CN(C3CCCC3)CC[C@@H]21 | -4.778
58 | CC(=O)N1CCC2(CC1)CNc1c(F)cccc12.Cl | 12.35
59 | Cc1nnc2n1CCN(Cc1ncc(-c3ccc(F)cc3)o1)C2 | 77.14
60 | CN(C)C(=O)COC[C@]12COC[C@H]1CN(C1CCCC1)C2.O=C(O)C(F)(F)F | 33.3
61 | Cc1cnc(CNC(=O)[C@@]23CCO[C@@H]2CCNC3)cn1.O=C(O)C(F)(F)F | 23.9
62 | Cc1cc(C2CCCN2Cc2cccc(C(=O)Nc3nccs3)c2)no1 (stereo unspecified) | -4.082
63 | COCCn1ccnc1C1CCCN(C(=O)CSCC2CC2)C1 (stereo unspecified) | 75.33
64 | COc1cccc(CN2C[C@@H]3COC[C@]3(COCc3ccncc3)C2)c1.O=C(O)C(F)(F)F.O=C(O)C(F)(F)F | -3.091
65 | Cc1noc(NC(=O)c2ccc(Br)s2)n1 | 103.3
66 | Cc1nc(CN2CCCC2c2noc(C3CC3)n2)nc2ccccc12 (stereo unspecified) | 27.9
67 | Cc1nc(N)c2ccc(C3CCCN3)nc2n1.Cl (stereo unspecified) | -2.129
68 | Cc1ccc(C2(O)CCN(Cc3nc(C)n4ccccc34)CC2)nc1 | 43.96
69 | Cc1cccnc1C(Cc1ccsc1)NCc1cnc(N(C)C)nc1 (stereo unspecified) | 69.2

Row | SMILES | Percent Effect [%]
70 | COCCN1CCc2ncnc(NC(C)C)c2CC1.O=C(O)C(F)(F)F | -1.499
71 | O=C(O)c1ccc2c(CN3CCOCC3)c[nH]c2c1 | -11.23
72 | COc1ccc(CN2CC[C@H]3O[C@@H](C(=O)NCC4CC4)CC[C@H]32)cc1.O=C(O)C(F)(F)F | -25.68
73 | Cc1nc(COC[C@@H]2CC[C@H]3[C@H](CCN3c3ncccn3)O2)cs1.O=C(O)C(F)(F)F | 3.819
74 | CCn1ncc(CN2CCc3c(nc(-c4cccnc4)[nH]c3=O)C2)c1C | -178.1
75 | CCOCCCn1c(NC(=O)c2ccc(C)nc2)nc2ccccc21 | 25.39
76 | COc1cccc2c(C)c(C(=O)N3CCNCC3C(N)=O)[nH]c12.Cl (stereo unspecified) | -6.521
77 | CO[C@H]1[C@@H]2CC[C@H]1CN(c1nc(C)nc3ccsc13)C2 | 7.911
78 | O=S(=O)(NCCNc1cc(-n2cccn2)ncn1)c1cccs1 | -0.2009
79 | O=C(NC1CCC1)[C@H]1C[C@@H]2CN(CC3CC3)C[C@H]1O2.O=C(O)C(F)(F)F | 18.28
80 | COc1cccc(S(=O)(=O)NC(=O)CC2CCCC2)c1 | 1.853
81 | Cl.O=C1N(Cc2cccc(Cl)c2)CCC12CCCNC2 (stereo unspecified) | -6.247
82 | CC(C)c1cc(NCC(O)c2ccncc2)n2nccc2n1 (stereo unspecified) | 0.8571
83 | COCCNC(=O)c1cc(-c2cc[nH]n2)n2ccccc12.O=C(O)C(F)(F)F | -6.749
84 | Cc1cc(C(=O)N2CCN(C)CC2)nn1CC(=O)NCc1ccccn1.Cl | -24.19
85 | COc1ccccc1[C@@H]1CN(Cc2ccc3nsnc3c2)C[C@H]1C(=O)O | -17.79
86 | Cn1ncc2c1NC(=O)CC2c1ccccc1Cl (stereo unspecified) | -2.735
87 | O=C(O)C(F)(F)F.O=C(O)C(F)(F)F.O=C1CC[C@]2(CC[C@@H](NCc3cccnc3)CC2)N1Cc1ccccc1 | -11.79
88 | CC(C)OCc1nn(C)c2c1CN(Cc1cccs1)CC2.O=CO | 3.631
89 | O=C(O)C(F)(F)F.O=C(O)C(F)(F)F.c1cc(-c2ccc3nc(C4CCN(CC5CC5)CC4)nn3c2)ccn1 | -27.27
90 | O=C(O)C(F)(F)F.O=C1C[C@H]2[C@@H](CCN2C(=O)c2ccc[nH]2)N1CCN1CCCC1 | -37.83
91 | CC(C)c1nnc2n1CC(CNCc1ccsc1)CC2 (stereo unspecified) | -8.8
